Many of the other results were omitted from the sample, so hits are more common in it than they were.
12-LOX inh: ALOX12 (human) lipoxygenase inhibition | Potency, µM (series often up to 108 µM), inactives show at the top dose activity change, negative = inhibition, actives largely listed as inhibitors | 580,000 compounds, 1.1% hits | P18054 | purified 12hLO, xylenol orange hydroperoxide absorbance; further: potency means the concentration at half of the fitted maximal effect
Target sequence (P18054 whole entry, looked up): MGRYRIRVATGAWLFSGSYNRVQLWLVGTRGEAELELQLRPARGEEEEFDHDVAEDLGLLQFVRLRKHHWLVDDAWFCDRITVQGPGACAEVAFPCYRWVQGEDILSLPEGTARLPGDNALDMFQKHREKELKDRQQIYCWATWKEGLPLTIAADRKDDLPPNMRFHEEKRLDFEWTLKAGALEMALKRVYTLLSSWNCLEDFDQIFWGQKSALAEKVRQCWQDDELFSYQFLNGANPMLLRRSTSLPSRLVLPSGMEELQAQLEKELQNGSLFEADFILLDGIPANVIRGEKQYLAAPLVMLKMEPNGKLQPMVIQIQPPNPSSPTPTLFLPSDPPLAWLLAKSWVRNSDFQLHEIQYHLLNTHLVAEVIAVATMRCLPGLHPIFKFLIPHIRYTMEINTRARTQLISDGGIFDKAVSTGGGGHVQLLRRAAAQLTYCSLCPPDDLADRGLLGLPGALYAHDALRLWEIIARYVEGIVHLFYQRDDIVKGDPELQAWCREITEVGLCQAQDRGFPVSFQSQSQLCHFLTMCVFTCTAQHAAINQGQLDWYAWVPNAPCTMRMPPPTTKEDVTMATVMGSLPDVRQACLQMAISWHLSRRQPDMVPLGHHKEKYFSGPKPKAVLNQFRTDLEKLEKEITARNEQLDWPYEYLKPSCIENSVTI
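Purified human 12hLO at 150 nM in 25 mM Hepes, 0.01% Triton X-100, pH 7.0, preincubated 15 min at room temperature with compound. Reaction started with 40 uM arachidonic acid, 30 min at room temperature. Hydroperoxide measured by Fe-xylenol orange, 573/405 nm absorbance ratio.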
HT1080-NT tox: kills 2HG-producing HT-1080-NT fibrosarcoma cells | Potency, µM (doses to about 46.1 µM), inactives show at the highest dose activity, negative = less viability, actives largely listed as cytotoxic | 360,000 compounds, 1.6% hits | AID 686970 | HT-1080-NT fibrosarcoma viability, CellTiter-Glo ATP luminescence, 48 h;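 further: NT is the 2HG producing partner of a matched IDH1 knockdown line; potency means the concentration at half of the fitted maximal effect; 0% = DMSO-treated cells and -100% = media-only wells without cells; nearly all actives have a fitted effect of over 55% in size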
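HT-1080-NT fibrosarcoma cells (2HG-overproducing), 750 cells/well in RPMI with 5% FBS, dosed after 2 h and incubated 48 h at 37C. CellTiter-Glo luminescence normalized to DMSO and no-cell wells; concentration-response curves fitted and classed.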
TDP1 cell noCPT: qHTS for Inhibitors of human tyrosyl-DNA phosphodiesterase 1 (TDP1): qHTS in cells in absence of CPT; DT40 Tdp1-/- hTDP1 cells, no CPT, ATP luminescence, 48 h; 420,000 compounds, 15% hits; AID 686978, 2013; Potency, µM (top dose mostly 46.2 µM), inactives show at the top dose activity change, negative = growth inhibition, most hits filed as inhibitors; further: potency means the concentration at half of the fitted maximal effect; nearly all actives have a fitted effect of over 55% in size
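Readout: luminescence from CellTiter-Glo after 30 min in the dark at RT. Cells: DT40 Tdp1-/- with stable hTDP1, 400/well. Exposure: compounds alone, ≥48 hr, 37 °C.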
IL1B secr inh: blocks inflammasome-driven IL-1 beta release. THP-1 LPS/ATP IL-1B secretion, AlphaLISA, 16 h; stronger effect = lower value. 360,000 compounds, 4.7% hits. activity change, % at 57.5 µM; in the data active means activity change below about -50%; inconclusive means mostly about -30% to -49%
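Secreted IL-1B measured by AlphaLISA bead assay after 16 h compound exposure of THP-1 cells; compounds (final up to 57.5 uM) added 1 h before LPS (250 ng/mL) and ATP (1.25 mM) stimulation; lower signal means less secretion.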
TDP1 cell CPT: growth inhibition of DT40 Tdp1-/-;hTDP1 cells with camptothecin (screen for TDP1 inhibitors) | chicken DT40 Tdp1-/-;hTDP1 cells + 20 nM CPT, ATP luminescence, 48 h | Potency, µM (titrated, usually from 46.2 µM), for the others: at the top dose activity change, negative = growth inhibition, most hits filed as inhibitors | 420,000 compounds, 12% hits; further: potency means the concentration at half of the fitted maximal effect; nearly all actives have a fitted effect of over 55% in size
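Chicken DT40 Tdp1-/- cells complemented with human TDP1, 400 cells/well, exposed to compounds plus 20 nM camptothecin for at least 48 h at 37 C; viability read as ATP content by CellTiter-Glo luminescence.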
HT1080 IDH1KD tx: toxicity to HT-1080 IDH1 knockdown cells (counter line); HT-1080 IDH1 knockdown viability, ATP luminescence, 48 h; Potency, µM (highest dose often 46.1 µM), without a hit: top-dose activity, negative = toxicity, hits mostly cytotoxic; 360,000 compounds, 2% hits;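 further: potency means the concentration at half of the fitted maximal effect; 0% = DMSO wells and -100% = cell-free medium wells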
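HT-1080-IDH1KD cells (IDH1 knocked down), 750/well in RPMI with 5% FBS, treated with compound 48 h at 37 degrees C. Viability by CellTiter-Glo luminescence, normalised to DMSO and no-cell wells; concentration-response curves classed.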
The depositor's hits bear a star; i = inactive; ? = inconclusive; . = not tested or not shown; [ ] = dose if it differs, or a comment. Unless noted, the call rests on the fitted dose curve; in most records, active means well fitted curve in the direction sought with a large enough effect; inconclusive means small, poorly fitted or top-dose-only effect, or another doubt; inactive means no such curve, though single readings can be large; an effect the other way counts as inactive or inconclusive. Unless noted, on the % scale 0 is the no-effect control and ±100 the full control effect.

SMILES	12-LOX inh	HT1080-NT tox	TDP1 cell noCPT	IL1B secr inh	TDP1 cell CPT	HT1080 IDH1KD tx
CC(C)c1nc(N2CCN(C(=O)c3ccco3)CC2)c(C#N)c2c1COC(C)(C)C2	-13%	?	21µM*	?	15µM*	?
CCc1ccc(C2CC(=O)N3CN(c4ccccc4)CSC3=C2C#N)cc1 (stereo unspecified)	?	0%	?	-14	?	-11%
Cc1cc(Nc2ccc(Br)cc2)nc(-c2ccccc2O)n1	?	3%	-25%	-24	?	-15%
CCCCN1C(C(=O)Nc2cc(C)on2)=C(O)c2ccccc2S1(=O)=O	?	9%	-20%	-9	6%	1%
C[C@H](C(=O)N1Cc2ccccc2CC2(CCCN2C)C1)c1ccccc1 (stereo partly specified)	2%[6.33 µM]	.	.	.	.	.
Cc1cccc(-c2nn3c(N(C)C)cc(C)nc3c2C)c1	-14%	.	.	.	.	.
O=C(COc1ccccc1)Nc1nnc(-c2ccc3c(c2)CCCC3)o1	4%	0%	-18%	-18	-24%	-2%
CCCCOc1cccc(-c2cc(C(=O)NNC(=S)NCC)c3ccccc3n2)c1	-29%	?	?	3	?	?
O=C(Cn1nnc(-c2ccccc2)n1)Nc1ccc2c(c1)OCO2	69%	-5%	-1%	-7	-8%	-4%
CCN(CC)S(=O)(=O)c1ccc(-c2csc(=Nc3cccc(C(F)(F)F)c3)n2Cc2ccc3c(c2)OCO3)cc1	-13%	.	9.2µM*	.	?	.
COC(=O)[C@@]12CCCCN1[C@H](c1ccc(-c3ccc4c(c3)OCO4)c(OC)c1)[C@@H]1C(=O)N(C)C(=O)[C@@H]12	-29%	-17%	?	4	?	1%
Cc1cc(C)c(C#N)c(SCCN2CCOCC2)n1	52%	-1%	12%	-11	28%	11%
COc1ccc(CN2C(=O)CN(C3CCCCCC3)C(=O)C2c2ccc(OC)c(OC)c2)cc1 (stereo unspecified)	-30%	16%	-24%	-14	?	17%
O=C(CN1CCCC1)N/N=C/c1c(O)ccc2ccccc12	-1%	?	?	170	?	16µM*
CCNC(=S)N(CCc1c(C)[nH]c2ccc(F)cc12)Cc1cccnc1	0%	-2%	26µM*	-4	?	-8%
CC(C)NC(=O)N[C@H]1C[C@@H](Cc2cc(CN3CCN(c4ccccc4)CC3)on2)C1(C)C	-4%	.	.	.	.	.
O=C(NCc1ccc(F)cc1)c1cc(Sc2ccc(F)cc2F)nc2ccccc12	-23%	.	?	.	16µM*	.
Cc1cc(C)cc(NC(=O)c2cccc(N3CCCS3(=O)=O)c2)c1	-23%	.	?	.	15µM*	.
CC1(C(=O)NC2CCCCCC2)CCN1C(=O)C1(c2ccccc2)CC1 (stereo unspecified)	-19%	-10%	18µM*	-3	12µM*	-5%
COc1ccc(C(=O)c2coc3c2C(=O)C(=O)c2ccccc2-3)cc1	?	?	4.6µM*	13	2.6µM*	?
O=C(Cc1noc(C(=O)NC2CCCCC2)n1)Nc1cccc2ncccc12	11%	.	.	.	.	.
CCc1c(C(=O)Nc2ccc(S(=O)(=O)N3CCOCC3)cc2)csc1C	-4%	-26%	18µM*	16	23µM*	-28%
O=S(=O)(c1ccccc1)N1CCN(C(=S)NCCCN2CCOCC2)CC1	-11%	2%	-18%	0	10%	-2%
O=C(NCCN1CCCC1)c1cnc2c(c1)N(C(=O)Cc1cccc(C(F)(F)F)c1)CCC2	22%	.	.	.	.	.
COCCNC(=O)C(c1ccc(C)o1)N(C(=O)c1snc(C(N)=O)c1N)c1ccc(C)c(C)c1 (stereo unspecified)	-3%	10%	-26%	-1	-26%	-11%
SMILES	12-LOX inh	HT1080-NT tox	TDP1 cell noCPT	IL1B secr inh	TDP1 cell CPT	HT1080 IDH1KD tx
COc1ccc(-n2nc(C)c([C@@H]3C=C[C@@H](NCc4cccc(Cl)c4)C3)c2C)cc1	-25%[176 µM]	.	.	.	.	.
Cc1ccc(S(=O)(=O)Nc2c(O)ccc3ccccc23)cc1	.	-16%	-29%	-15	?	-20%
CN(Cc1ccc(C(=O)NCC(F)(F)F)cc1)C(=O)Cc1cccc(C(F)(F)F)c1	1%	.	.	.	.	.
COc1ccc(S(=O)(=O)N2CCN(C(=O)CN3C(=O)NC(C)(c4ccc5ccccc5c4)C3=O)CC2)cc1 (stereo unspecified)	-20%	-8%	23µM*	-16	?	-10%
COC(=O)[C@@]12CCCCN1[C@H](c1ccc(-c3ccc(Cl)c(Cl)c3)cc1)[C@H]1C(=O)N(C)C(=O)[C@H]12	?	-3%	16µM*	0	12µM*	11%
O=C(Nc1ccc(Cl)cc1)c1cc2cc(Cl)ccc2[nH]1	0%	.	.	.	.	.
Cc1cc(OCC(=O)NC2CC(C)(C)NC(C)(C)C2)c(C)cc1Br	-1%	-4%	13µM*	i	?	-24%
CCn1nccc1C(=O)N1CCC2(CC1)NCCc1c2[nH]c2ccccc12	55%	.	.	.	.	.
CCOc1ccc(CCNC(=O)C2CCCN(S(=O)(=O)N(C)c3ccc(F)cc3)C2)cc1 (stereo unspecified)	-14%	.	21µM*	.	21µM*	.
CCCNC(=O)C1(C)CCCN(Cc2cc3ccccc3o2)C1 (stereo unspecified)	6%	3%	23µM*	2	16µM*	-2%
O=C(/C=C/c1ccco1)OCc1nnc(-c2ccc(Cl)cc2)o1	45µM*	0%	-9%	0	7%	18%
Cn1ccc2c(N3c4ccccc4CCc4ccccc43)cc3c(c21)C1CCC3C1 (stereo unspecified)	-50%	?	5.2µM*	-16	2.3µM*	?
CCn1cc(C(=O)Nc2ccc(OC)c(S(=O)(=O)N3CCCCC3)c2)c(=O)c2ccc(C)nc21	?	-3%	23µM*	-7	?	-7%
O=S(=O)(N1CCOCC1)N1CCCC(c2ccccc2)(c2ccccc2)C1	53%	.	.	.	.	.
CCCN1C(=O)c2[nH]nc(-c3ccc(OC)cc3)c2C1c1ccccn1 (stereo unspecified)	-4%	.	26µM*	.	?	.
O=C(CC1N=C2c3ccccc3N=C(SCc3ccc(Cl)cc3)N2C1=O)NCc1cccs1 (stereo unspecified)	-12%	.	-19%	.	-29%	.
CN(C(=O)c1ccc(F)cc1)C1CCc2ccccc21 (stereo unspecified)	110%[176 µM]	.	.	.	.	.
CC1CCCN(c2nnc(NC(=O)Nc3ccc4c(c3)OCCO4)s2)C1 (stereo unspecified)	-11%	.	.	.	.	.
